Experimental findings from PubChem BioAssay AID651622 (National Center for Advancing Translational Sciences (NCATS), 2012) are described below.

Calls of active or inactive are those of the source.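 The calls were made as follows: active = inhibition of the USP46/UAF1 deubiquitinase of at least 60% at 114 µM in the gel test; inconclusive = inhibition from 30% up to under 60%; inactive = inhibition below 30%.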

This experiment deals with Ubiquitin carboxyl-terminal hydrolase 46 (Homo sapiens) + WD repeat-containing protein 48 (Homo sapiens) (UniProt P62068+Q8TAF3). Briefly: Inhibitors of USP1/UAF1: SAR in USP46/UAF1 diubiquitin SDS-PAGE gel assay. The following applies: USP46/UAF1 K63 diubiquitin cleavage; series mostly up to 114 µM. From the text: Deubiquitinating enzymes (DUBs) are a class of enzymes that can cleave isopeptide bond formed between the C-terminal carboxylate of ubiquitin and a lysine side-chain amino group on the target protein. Among them, ubiquitin specific proteases (USPs) constitute the largest DUB family. Human USPs are emerging as promising targets for pharmacological intervention because of their connection to a number of human diseases, including prostate, colon and breast cancer (1, 2), pediatric acute lymphoblastic leukemia (3), and familial cylindromatosis (4). The advantage of inhibiting USPs lies in the potential specificity of therapeutic intervention that can lead to better efficacy and reduce nonspecific side effects. In a collaboration between the University of Delaware and the NIH Chemical Genomics Center, a high-throughput screen assay was developed to screen for USP1/UAF1 inhibitors (5). […]
Sequence of Ubiquitin carboxyl-terminal hydrolase 46 (Homo sapiens) + WD repeat-containing protein 48 (Homo sapiens) (P62068 whole entry, looked up): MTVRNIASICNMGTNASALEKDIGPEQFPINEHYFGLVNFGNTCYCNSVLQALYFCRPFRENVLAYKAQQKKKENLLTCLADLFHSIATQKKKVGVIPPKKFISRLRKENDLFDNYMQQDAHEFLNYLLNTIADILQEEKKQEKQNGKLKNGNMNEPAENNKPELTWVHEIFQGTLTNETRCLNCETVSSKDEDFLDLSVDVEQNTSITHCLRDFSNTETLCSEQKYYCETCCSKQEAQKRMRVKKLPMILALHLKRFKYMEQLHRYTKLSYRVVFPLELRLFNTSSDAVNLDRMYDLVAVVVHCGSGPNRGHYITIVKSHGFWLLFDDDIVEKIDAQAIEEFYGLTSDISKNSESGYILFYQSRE
Sequence of Ubiquitin carboxyl-terminal hydrolase 46 (Homo sapiens) + WD repeat-containing protein 48 (Homo sapiens) (Q8TAF3 whole entry, looked up): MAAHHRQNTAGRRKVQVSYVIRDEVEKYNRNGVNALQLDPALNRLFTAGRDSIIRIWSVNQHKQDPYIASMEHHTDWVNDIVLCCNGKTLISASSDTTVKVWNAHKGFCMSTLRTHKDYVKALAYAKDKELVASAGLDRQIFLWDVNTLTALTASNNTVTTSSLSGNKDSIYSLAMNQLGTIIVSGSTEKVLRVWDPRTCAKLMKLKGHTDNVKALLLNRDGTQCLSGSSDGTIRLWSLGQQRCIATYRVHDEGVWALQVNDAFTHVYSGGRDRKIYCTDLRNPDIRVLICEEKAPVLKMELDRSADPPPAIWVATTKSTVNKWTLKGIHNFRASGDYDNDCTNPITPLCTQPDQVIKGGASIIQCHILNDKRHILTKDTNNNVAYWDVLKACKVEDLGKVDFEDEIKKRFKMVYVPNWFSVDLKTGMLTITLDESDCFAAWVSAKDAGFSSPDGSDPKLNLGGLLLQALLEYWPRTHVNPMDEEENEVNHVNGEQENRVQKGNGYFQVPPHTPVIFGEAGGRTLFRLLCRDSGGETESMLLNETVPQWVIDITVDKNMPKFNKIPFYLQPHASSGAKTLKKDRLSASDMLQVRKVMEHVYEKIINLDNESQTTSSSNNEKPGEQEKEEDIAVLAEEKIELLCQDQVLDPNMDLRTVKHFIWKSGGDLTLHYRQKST
The inhibition assay contains 100 nM USP46/UAF1, 2 microM K63 linked diubiquitin, and inhibitors at varied concentrations (0.08 microM - 114 microM). […] The intensity of the individual diubiquitin and monoubiquitin band was quantified using Quantity One 4.3.1 (Biorad, Hercules, CA). The percentage of the conversion was determined and used to calculate the reaction rate. […]
`Cc1cnc(-c2ccccc2C(C)C)nc1NCc1ccc(-n2ccnn2)cc1`: the outcome was inactive.
